Experimental data reported in PubChem BioAssay (NCI).
This is part of a sample that, as a whole, favours compounds with a hit. Of some 83,000 tested, about 20% had one in any assay.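 48-hour exposure, single concentration, 96-well plates; percent growth endpoint where 0 means no net growth. Active: below 10.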 The source made the active and inactive calls.

Assays:
Test in all cases: NCI-60 one-dose screen, 48 h (100 = growth as untreated, 0 = no growth, -100 = all killed)
Conditions in all cases: 10 µM unless noted
NCI-H23 lung = test system: NCI-H23 lung
NCI-H226 lung = test system: NCI-H226 lung
NCI-H322M lung = test system: NCI-H322M lung
HOP-62 NSCLC = test system: HOP-62 NSCLC
NCI-H460 lung = test system: NCI-H460 lung
HOP-92 NSCLC = test system: HOP-92 NSCLC
A549/ATCC NSCLC = test system: A549/ATCC NSCLC
786-0 renal = test system: 786-0 renal
COLO 205 colon = test system: COLO 205 colon
DU-145 prostate = test system: DU-145 prostate
K-562 leukemia = test system: K-562 leukemia
MALME-3M melanoma = test system: MALME-3M melanoma
MDA-MB-231 breast = test system: MDA-MB-231 breast
RXF 393 renal = test system: RXF 393 renal
SF-268 CNS = test system: SF-268 CNS
SF-295 CNS = test system: SF-295 CNS
SF-539 CNS = test system: SF-539 CNS
UACC-257 melanoma = test system: UACC-257 melanoma
M14 melanoma = test system: M14 melanoma

Measured: growth

C[C@@H]1C[C@@H]([C@@H](CC2CC(=O)NC(=O)C2)OC(=O)CC(=O)c2ccccc2)C(=O)[C@@H](C)C1
inactive: NCI-H23 lung 13.9% | HOP-62 NSCLC 13.5% | NCI-H460 lung 12.1% | COLO 205 colon 10.2% | DU-145 prostate 11.8% | K-562 leukemia 17.7% | MDA-MB-231 breast 17.5% | SF-268 CNS 15.6% | M14 melanoma 10.9%
active: NCI-H226 lung 4.07% | NCI-H322M lung -19.5% | HOP-92 NSCLC 9.2% | A549/ATCC NSCLC 1.76% | 786-0 renal 1.2% | MALME-3M melanoma -0.912% | RXF 393 renal -13.7% | SF-295 CNS 4.68% | SF-539 CNS 5.1% | UACC-257 melanoma -4.59%

CC(C)N(Cc1ccccc1)c1c(S)ssc1=S
active: NCI-H322M lung 7.56% | HOP-62 NSCLC 9.6% | NCI-H460 lung 4.45% | HOP-92 NSCLC -36.2% | A549/ATCC NSCLC 4.58% | COLO 205 colon -40.1% | MALME-3M melanoma -4.76% | MDA-MB-231 breast 2.92% | RXF 393 renal -17.4% | SF-295 CNS -5.63% | SF-539 CNS 2.54% | UACC-257 melanoma 5.96%
inactive: NCI-H23 lung 22.8% | NCI-H226 lung 14.2% | 786-0 renal 10.6% | DU-145 prostate 10.7% | K-562 leukemia 15.1% | SF-268 CNS 28.8% | M14 melanoma 17.6%

COc1cc(/C=C\C(C)=N\Nc2ccccc2)ccc1O
inactive: NCI-H23 lung 91.2% | NCI-H226 lung 109% | NCI-H322M lung 128% | HOP-62 NSCLC 67.5% | NCI-H460 lung 111% | HOP-92 NSCLC 100% | A549/ATCC NSCLC 80.7% | 786-0 renal 97.4% | COLO 205 colon 111% | DU-145 prostate 102% | K-562 leukemia 56.1% | MALME-3M melanoma 127% | MDA-MB-231 breast 76.8% | RXF 393 renal 108% | SF-268 CNS 76.4% | SF-295 CNS 85.5% | SF-539 CNS 88.1% | UACC-257 melanoma 79.2% | M14 melanoma 97.5%

N#Cc1c(-c2ccccc2)cc(-c2ccccc2)n(CCCCC(=O)O)c1=O
inactive: NCI-H23 lung 90% | NCI-H226 lung 91% | NCI-H322M lung 98.6% | HOP-62 NSCLC 90.9% | NCI-H460 lung 102% | HOP-92 NSCLC 93.7% | A549/ATCC NSCLC 94.7% | 786-0 renal 93.7% | COLO 205 colon 108% | DU-145 prostate 107% | K-562 leukemia 80.8% | MALME-3M melanoma 87.8% | MDA-MB-231 breast 91% | RXF 393 renal 89.7% | SF-268 CNS 94% | SF-295 CNS 82.8% | SF-539 CNS 93.5% | UACC-257 melanoma 94.1% | M14 melanoma 86.4%

CN1CCN(c2nc3scc(-c4ccccc4)c3c(=O)[nH]2)CC1
inactive: NCI-H23 lung 100% | NCI-H226 lung 98.6% | NCI-H322M lung 90.3% | HOP-62 NSCLC 103% | NCI-H460 lung 108% | HOP-92 NSCLC 98.5% | A549/ATCC NSCLC 99% | 786-0 renal 98.3% | COLO 205 colon 99% | DU-145 prostate 103% | K-562 leukemia 95.9% | MALME-3M melanoma 86.4% | MDA-MB-231 breast 92% | RXF 393 renal 96.5% | SF-268 CNS 96.7% | SF-295 CNS 96.6% | SF-539 CNS 93.7% | UACC-257 melanoma 108% | M14 melanoma 97.6%

OC(c1ccccc1)C(NCc1ccccc1)c1ccccc1 (configuration not stated)
inactive: NCI-H23 lung 93.5% | NCI-H226 lung 97.7% | NCI-H322M lung 97.8% | HOP-62 NSCLC 90.5% | NCI-H460 lung 100% | HOP-92 NSCLC 71.8% | A549/ATCC NSCLC 101% | 786-0 renal 87.2% | COLO 205 colon 116% | DU-145 prostate 117% | K-562 leukemia 106% | MALME-3M melanoma 104% | MDA-MB-231 breast 98.3% | RXF 393 renal 107% | SF-268 CNS 92.8% | SF-295 CNS 94% | SF-539 CNS 90.6% | UACC-257 melanoma 110% | M14 melanoma 79.9%

COc1ccc(C2=NN(C=O)C(c3cccc(Nc4ccnc5cc(Cl)ccc45)c3)C2)cc1 (configuration not stated)
active: COLO 205 colon 0.0234% | K-562 leukemia 6.65% | SF-295 CNS 0.467% | SF-539 CNS 9.03%
inactive: NCI-H23 lung 23.5% | NCI-H226 lung 39.7% | NCI-H322M lung 45.8% | HOP-62 NSCLC 13.2% | NCI-H460 lung 14.3% | HOP-92 NSCLC 36.9% | A549/ATCC NSCLC 30.2% | 786-0 renal 28.5% | DU-145 prostate 33.2% | MALME-3M melanoma 25.2% | MDA-MB-231 breast 42.4% | RXF 393 renal 17.2% | SF-268 CNS 41.2% | UACC-257 melanoma 23.2% | M14 melanoma 19.1%

CCn1cnc(C[C@H](NC(=O)[C@H](CCCCNC(=O)Nc2cc(C(F)(F)F)cc(C(F)(F)F)c2)NC(=O)Nc2cc(C(F)(F)F)cc(C(F)(F)F)c2)C(=O)OC)c1
active: NCI-H23 lung -65.8% [100 µM] | NCI-H226 lung 2.9% [100 µM] | NCI-H322M lung 5.23% [100 µM] | HOP-62 NSCLC -75.3% [100 µM] | NCI-H460 lung -41.1% [100 µM] | HOP-92 NSCLC -45.4% [100 µM] | A549/ATCC NSCLC -75.3% [100 µM] | 786-0 renal -54.3% [100 µM] | COLO 205 colon -100% [100 µM] | DU-145 prostate -69.5% [100 µM] | K-562 leukemia -80.2% [100 µM] | MALME-3M melanoma -69.6% [100 µM] | MDA-MB-231 breast -100% [100 µM] | RXF 393 renal -47.2% [100 µM] | SF-268 CNS -53.5% [100 µM] | SF-295 CNS -97.4% [100 µM] | SF-539 CNS -66.4% [100 µM] | UACC-257 melanoma -59.1% [100 µM] | M14 melanoma -97.4% [100 µM]
